The nature of experiment [1]: qHTS assay to test for compound auto fluorescence at 535 nm (green) in HEK293 cells (AID 720680). (In general: Quantitative high-throughput screening tests each substance at several concentrations.)
Experiment [2] in a line: qHTS assay to test for compound auto fluorescence at 460 nm (blue) in HEK293 cell free culture (AID 720681). In outline: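 Compounds were added to cell-free DMEM with 10% FBS and fluorescence read directly. The blue channel used 405 nm excitation and 460 nm emission, with triamterene as the reference fluorophore.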
Experiment [3] can be described thus: qHTS assay to test for compound auto fluorescence at 535 nm (green) in HEK293 cell free culture (AID 720682). In outline:
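Using fluorescein as calibrant, autofluorescence was quantified at 485/535 nm in cell-free DMEM containing 10% FBS after pintool addition of compound or vehicle.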

A short description of experiment [4]: qHTS assay to test for compound auto fluorescence at 590 nm (red) in HEK293 cell free culture (AID 720683). A digest of the protocol: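 Cell-free wells of DMEM with 10% FBS received compound, and intrinsic fluorescence was read at excitation/emission 540/590 nm. Values expressed as equivalence to Rose Bengal sodium.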
Experiment [5] is described as follows: qHTS assay to test for compound auto fluorescence at 590 nm (red) in HepG2 cell free culture (AID 720684). A digest of the protocol: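 Rose Bengal sodium served as the reference for red signal. Test compounds were dispensed into serum-containing MEM (10% FBS) without cells, and plates were read at 540/590 nm.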
A short description of experiment [6]: qHTS assay to test for compound auto fluorescence at 460 nm (blue) in HepG2 cell free culture (AID 720685). A digest of the protocol: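 Cell-free plates of MEM plus 10% FBS received 23 nL compound or DMSO vehicle; blue-channel (405/460 nm) intensity scored against triamterene as reference fluorophore.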
The nature of experiment [7]: qHTS assay to test for compound auto fluorescence at 535 nm (green) in HepG2 cell free culture (AID 720686).
The nature of experiment [8]: qHTS assay to test for compound auto fluorescence at 460 nm (blue) in HepG2 cells (AID 720687). In outline:
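HepG2 cells in MEM with 10% FBS, attached overnight at 37 C, were exposed to compound or DMSO for 1 hr at 37 C, 5% CO2. Blue fluorescence was read at 405/460 nm, with triamterene as reference fluorophore.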

Experiment [9] deals with Glucocorticoid receptor (Homo sapiens) (UniProt P04150). Nature of the experiment: qHTS assay to identify small molecule agonists of the glucocorticoid receptor (GR) signaling pathway (AID 720691; active = well fitted activation curve with a large enough effect in the signal ratio in the repeat runs, not every such curve was filed as active; inconclusive = weak or mixed curves, or effect the other way; inactive = no such curve, though single readings can be large or run the other way; the % refers to the signal ratio; note: potency is the fitted concentration of half-maximal effect). Particulars: GR-bla HeLa, beta-lactamase reporter ratio, 18 h; activation: at 62.4 µM (top of the series). A digest of the protocol: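 Agonist-mode qHTS in HeLa cells stably expressing a glucocorticoid-response-element beta-lactamase reporter. Fluorescence intensity read with FRET substrate (2 h, room temperature) after 18 h compound treatment at 37 C.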
Chain of Glucocorticoid receptor (Homo sapiens) (P04150 whole entry, looked up): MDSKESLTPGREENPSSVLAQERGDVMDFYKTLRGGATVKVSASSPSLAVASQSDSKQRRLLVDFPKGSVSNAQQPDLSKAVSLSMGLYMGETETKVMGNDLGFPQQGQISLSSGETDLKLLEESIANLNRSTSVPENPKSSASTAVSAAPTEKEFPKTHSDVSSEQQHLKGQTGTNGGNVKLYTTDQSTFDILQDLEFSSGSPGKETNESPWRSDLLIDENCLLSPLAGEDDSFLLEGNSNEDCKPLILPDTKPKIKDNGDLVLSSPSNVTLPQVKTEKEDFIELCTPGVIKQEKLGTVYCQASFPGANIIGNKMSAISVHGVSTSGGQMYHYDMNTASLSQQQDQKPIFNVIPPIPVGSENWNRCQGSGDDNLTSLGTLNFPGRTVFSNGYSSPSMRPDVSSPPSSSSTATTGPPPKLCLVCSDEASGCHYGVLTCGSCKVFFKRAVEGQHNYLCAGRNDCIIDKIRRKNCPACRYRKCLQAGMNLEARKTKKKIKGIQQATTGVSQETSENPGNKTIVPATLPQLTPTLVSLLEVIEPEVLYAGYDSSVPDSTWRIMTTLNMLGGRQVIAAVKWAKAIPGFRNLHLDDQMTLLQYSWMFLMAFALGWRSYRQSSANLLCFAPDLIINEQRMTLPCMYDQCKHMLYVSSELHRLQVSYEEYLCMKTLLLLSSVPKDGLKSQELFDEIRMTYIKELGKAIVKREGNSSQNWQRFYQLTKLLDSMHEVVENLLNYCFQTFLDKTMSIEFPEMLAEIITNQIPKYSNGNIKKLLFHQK

The source made the active and inactive calls. Unless noted, calls come from the whole dose curve; as a rule, active = well fitted curve in the direction sought with a large enough effect in the repeat runs; inconclusive = weak or mixed curves; inactive = flat fitted curve, though single readings scatter.

Results on 19 molecules are retold here after PubChem BioAssay (Tox21).
% is set by controls: 0 for no effect and ±100 for the full control effect.

For `CN1CCN(C(c2ccccc2)c2ccc(Cl)cc2)CC1` (stereo unspecified), the Potency result in [1], in experiment [2], in [3], in experiment [4], in experiment [5] and in experiment [7] was “inactive” throughout. In experiment [9], the Potency entry was “inactive”. The call in experiment [6] and in experiment [8] was inactive.

On to `C[C@H]1C[C@H]2[C@@H]3CCC4=CC(=O)C=C[C@]4(C)[C@@]3(F)[C@@H](O)C[C@]2(C)[C@@]1(O)C(=O)CCl`, for which the Potency result in experiment [1], in experiment [2], in experiment [3], in experiment [4], in [5] and in experiment [7] was “inactive” in each case. Besides, the call in [6] and in experiment [8] was inactive. Further, the Potency in experiment [9] was 1.7 nM (active).

With `CC[C@@]1(O)C(=O)OCc2c1cc1n(c2=O)Cc2cc3c([N+](=O)[O-])cccc3nc2-1`, the Potency entry in experiment [1], in experiment [2], in experiment [3], in experiment [4], in [5] and in [7] was “inactive” throughout. The molecule was called inactive in experiment [6] and in experiment [8]. The activation in experiment [9] is 5.3% [inconclusive] (active).

As for `C[C@@H]1C[C@H]2C3C[C@H](F)C4=CC(=O)C=CC4(C)[C@@]3(F)[C@@H](O)CC2(C)[C@@]1(O)C(=O)COC(=O)C(C)(C)C` (stereo partly specified), the Potency result in [1], in experiment [2], in experiment [3], in experiment [4], in [5] and in experiment [7] was “inactive” throughout. Moreover, the call in experiment [6] and in experiment [8] was inactive. In addition, in experiment [9], the Potency is 6.7 nM [inconclusive] (active).

With `CC1(C)C(\C=C/C=C\C=C/C=C2/N(CCCCS(=O)(=O)O)c3ccc4ccccc4c3C2(C)C)=[N+](CCCCS(=O)(=O)[O-])c2ccc3ccccc3c21`, the Potency result in experiment [1], in [2], in [3], in experiment [4], in [5] and in [7] was “inactive” each time. Besides, in experiment [9], the Potency entry is “inactive”. The result in experiment [6] and in experiment [8] was inactive.

For the molecule `CC(C)N=c1cc2n(-c3ccc(Cl)cc3)c3ccccc3nc-2cc1Nc1ccc(Cl)cc1`, the Potency entry in [1], in experiment [2], in experiment [3], in experiment [4], in experiment [5] and in [7] was “inactive” each time. In experiment [9], the Potency result is “inactive”. The molecule was called inactive in experiment [6] and in experiment [8].

In the case of `COC(=O)[C@H]1[C@H]2C[C@@H]3c4[nH]c5cc(OC)ccc5c4CCN3C[C@H]2C[C@@H](OC(=O)/C=C/c2cc(OC)c(OC)c(OC)c2)[C@@H]1OC`, the Potency entry in experiment [1], in experiment [2], in experiment [3], in experiment [4], in experiment [5] and in [7] was “inactive” in each case. Also, the Potency result in experiment [9] was “inactive”. The molecule was classed as inactive in experiment [6] and in experiment [8].

Consider `O=C(NCCNCC(O)COc1ccc(O)cc1)N1CCOCC1` (stereo unspecified), for which the Potency result in experiment [1], in experiment [2], in experiment [3], in experiment [4], in [5] and in experiment [7] was “inactive” each time. Further, the Potency entry in experiment [9] is “inactive”. In addition, the outcome in experiment [6] and in experiment [8] was inactive.

As for `COc1ccc(C(=O)CCC(=O)O)c2ccccc12`, the Potency result in [1], in experiment [2], in experiment [3], in experiment [4], in experiment [5] and in [7] was “inactive” each time. Besides, in experiment [9], the Potency result was “inactive”. In addition, the molecule was called inactive in experiment [6] and in experiment [8].

Take `CN(C)C(=O)CCSC(SCCC(=O)O)c1cccc(/C=C/c2ccc3ccc(Cl)cc3n2)c1` (stereo unspecified): the Potency result in experiment [1], in [2], in experiment [3], in experiment [4], in experiment [5] and in experiment [7] was “inactive” in each case. Moreover, the Potency result in [9] was “inactive”. The outcome in experiment [6] and in experiment [8] was inactive.

As for `N[C@@H](C(=O)N[C@@H]1C(=O)N2C(C(=O)O)=C(Cl)CC[C@H]12)c1ccccc1`, the Potency entry in experiment [1], in [2], in [3], in experiment [4], in [5] and in [7] was “inactive” throughout. Further, the molecule was called inactive in experiment [6] and in experiment [8]. For the same molecule, the Potency in [9] was 21300 nM (active).

For `Nc1ncnc2c1ncn2[C@@H]1O[C@H](COP(=O)(O)OP(=O)(O)OP(=O)(O)O)[C@@H](O)[C@H]1O`, the Potency result in experiment [1], in experiment [2], in experiment [3], in experiment [4], in [5] and in [7] was “inactive” throughout. Besides, the Potency result in [9] was “inactive”. In addition, the result in [6] and in experiment [8] was inactive.

Consider `N[C@H](CC(=O)O)C(=O)O`, for which the Potency result in experiment [1], in experiment [2], in [3], in experiment [4], in [5] and in experiment [7] was “inactive” each time. Also, the Potency result in experiment [9] was “inactive”. For the same molecule, the outcome in experiment [6] and in [8] was inactive.

For `COc1ccc(-c2noc(CC(=O)O)c2-c2ccc(OC)cc2)cc1`, the Potency result in [1], in experiment [2], in experiment [3], in experiment [4], in experiment [5] and in experiment [7] was “inactive” in each case. Further, in experiment [9], the Potency result was “inactive”. The result in [6] and in experiment [8] was inactive.

Regarding `COc1cc([C@@H]2c3cc4c(cc3C(O[C@@H]3O[C@@H]5COC(c6cccs6)O[C@H]5[C@H](O)[C@H]3O)C3COC(=O)[C@@H]32)OCO4)cc(OC)c1O` (stereo partly specified), the Potency entry in [1], in experiment [2], in [3], in [4], in experiment [5] and in experiment [7] was “inactive” each time. The molecule was classed as inactive in experiment [6] and in experiment [8]. The Potency in experiment [9] is 3380 nM (active).

On to `COC(=O)[C@@H](N)CS`, for which the Potency entry in experiment [1], in [2], in [3], in experiment [4], in [5] and in experiment [7] was “inactive” each time. The Potency result in experiment [9] is “inactive”. The result in experiment [6] and in experiment [8] was inactive.

`CCOC(=O)O[C@]1(C(=O)COC(=O)CC)CC[C@H]2[C@@H]3CCC4=CC(=O)C=C[C@]4(C)[C@H]3[C@@H](O)C[C@@]21C`: the Potency result in experiment [1], in [2], in [3], in experiment [4], in experiment [5] and in experiment [7] was “inactive” each time. In addition, the result in [6] and in [8] was inactive. For the same molecule, the Potency in experiment [9] is 28.8 nM (active).

Regarding `CC(C)[C@@H](N)C(=O)O`, the Potency entry in [1], in [2], in [3], in experiment [4], in [5] and in [7] was “inactive” in each case. Further, the Potency entry in experiment [9] was “inactive”. Also, the result in [6] and in [8] was inactive.

`CCCCC(F)(F)[C@@]1(O)CC[C@H]2[C@@H](CC(=O)[C@@H]2CCCCCCC(=O)O)O1`: the Potency result in [1], in [2], in [3], in [4], in experiment [5] and in experiment [7] was “inactive” in each case. Besides, in experiment [9], the Potency entry is “inactive”. The result in experiment [6] and in experiment [8] was inactive.
